# Laboratory results reported in PubChem BioAssay (NCATS).
# Several values for one entry are separate records, joined by “and”; a condition that tells them apart may be missing. Identical values can stand only once. Unmarked numbers belong to inactive results. Results filed as inconclusive are left out. Activity calls are given as the source filed them. Unless noted, the call rests on the fitted dose curve; in most records, active means well fitted curve in the direction sought with a large enough effect; inconclusive means small, poorly fitted or top-dose-only effect, or another doubt; inactive means no such curve, though single readings can be large; an effect the other way counts as inactive or inconclusive.
# Legend:
# [1] = qHTS assay to identify inhibitors of the type 1 interferon - major histocompatibility complex class I in skeletal muscle: Counter screen cell viability and HiBit confirmation (AID 1347412); settings: iHSKM muscle cells + IFN-b, HiBiT or CellTiter-Glo, 24 h; further: nearly all actives have a fitted effect of over 60% in size; further: potency means the concentration at half of the fitted maximal effect; on activity change, negative = inhibition: on the % scale 0 is the no-effect control and ±100 the full control effect
# Method in brief: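 CRISPR HLA-B*08:01-HiBit immortalized human myoblasts (C25cl48) stimulated with 4 ng/ml IFN-beta and compounds (12-point 1:3, top 46 uM final) for 24 h at 37 C. Duplicate plates read by HiBit lytic luminescence or CellTiter Glo ATP.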
# [2] = Drug repurposing screens with cells derived from glioblastoma tumor samples (AID 1345199); settings: GBM patient neurospheres viability, ATP luminescence, 48 h; further: nearly all actives have a fitted effect of over 40% in size; further: potency means the concentration at half of the fitted maximal effect; on activity, negative = cell killing: on the % scale 0 is the no-effect control and ±100 the full control effect
# Method in brief: (§1)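 Primary testing used CD133+ neurospheres from four GBM patients, seven concentrations, 48 h exposure and ATP-based viability; confirmation added three slower-growing patient lines.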
# astro = test: as above; settings: viability, ATP luminescence, 48 h; series mostly up to 45.9 µM
# Method in brief: as §1
# [3] = target: Nuclear receptor subfamily 1 group I member 2 (Rattus norvegicus) (UniProt Q9R1A7); test: qHTS assay for small molecule activators of the rat pregnane X receptor (rPXR) signaling pathway (AID 651751; call rule not given here; further: 0% is about no effect); settings: rPXR reporter cells, luciferase (One-Glo), 24 h
# Sequence of Nuclear receptor subfamily 1 group I member 2 (Rattus norvegicus) (Q9R1A7 whole entry, looked up): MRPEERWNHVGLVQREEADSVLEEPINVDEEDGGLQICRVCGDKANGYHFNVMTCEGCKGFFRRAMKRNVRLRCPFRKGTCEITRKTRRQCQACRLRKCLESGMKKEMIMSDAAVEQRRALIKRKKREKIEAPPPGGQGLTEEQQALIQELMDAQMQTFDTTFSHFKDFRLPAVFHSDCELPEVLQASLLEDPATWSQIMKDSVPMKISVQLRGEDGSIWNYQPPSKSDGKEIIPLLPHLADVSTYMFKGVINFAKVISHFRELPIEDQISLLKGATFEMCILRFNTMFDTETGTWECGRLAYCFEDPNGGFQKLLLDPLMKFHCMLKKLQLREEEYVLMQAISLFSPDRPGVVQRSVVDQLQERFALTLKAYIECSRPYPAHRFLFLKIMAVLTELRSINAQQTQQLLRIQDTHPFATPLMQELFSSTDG
# [4] = qHTS assay for small molecule activators of the human pregnane X receptor (PXR) signaling pathway (AID 720659; call rule not given here; further: 0% is about no effect); settings: DPX-2 HepG2 CYP3A4-luciferase, 24 h; series mostly up to 92.3 µM
# [5] = at 45.9 µM (top of the series), tumour line B
# [6] = at 46.1 µM (top of the series), tumour line C
# [7] = at 45.9 µM (top of the series), tumour line D
smiles,measurement,setting,value
NC(=O)c1cnc(N[C@@H]2CCCC[C@@H]2N)nc1Nc1cccc(-n2nccn2)c1,"activity change, negative = inhibition","[1]; Viability, at 45.9 µM (top of the series)",-17.1%
COc1cc2[nH]c(C)c(CCN3CCN(c4ccccc4)CC3)c2cc1OC,"activity, negative = cell killing",[2]; [5],-18.7%
same,"activity, negative = cell killing",[2]; [6],-15.6%
same,Potency,[2]; tumour line A,15.8 µM (active)
same,Potency,astro,inactive
CN=C(NC)NCc1ccccc1,"activity, negative = cell killing",[2]; [5],-3.78%
same,"activity, negative = cell killing",[2]; [7],7.26%
same,"activity, negative = cell killing",[2]; [6],-3.39%
same,Potency,astro,inactive
CCN(CC)c1ccc(C(=C2C=CC(=[N+](CC)CC)C=C2)c2ccccc2)cc1,Potency,astro,2 µM (active)
O=C[C@H](O)[C@@H](O)[C@H](O)[C@H](O)CO,"activity, negative = cell killing",[2]; [5],-4.49%
same,"activity, negative = cell killing",[2]; [7],-7.76%
same,"activity, negative = cell killing",[2]; [6],7.35%
same,Potency,astro,inactive
CON=C1C[C@]2(C[C@@H]3C[C@@H](C/C=C(\C)C[C@@H](C)/C=C/C=C4\CO[C@@H]5[C@H](O)C(C)=C[C@@H](C(=O)O3)[C@]45O)O2)O[C@H](/C(C)=C/C(C)C)[C@H]1C,Potency,astro,17.8 µM (active) and 20 µM (active)
C[C@H](/C=C/[C@H](C)C(C)(C)O)[C@H]1CC[C@H]2/C(=C/C=C3C[C@@H](O)C[C@H](O)C3)CCC[C@]12C,Potency,astro,inactive
CCC(C)[C@H]1O[C@]2(C=C[C@@H]1C)C[C@@H]1C[C@@H](C/C=C(\C)[C@@H](O[C@H]3C[C@H](OC)[C@@H](O[C@H]4C[C@H](OC)[C@H](NC(C)=O)[C@H](C)O4)[C@H](C)O3)[C@@H](C)/C=C/C=C3\CO[C@@H]4[C@H](O)C(C)=C[C@@H](C(=O)O1)[C@]34O)O2 (stereo not given in full),Potency,astro,6.31 µM (active) and 20 µM (active)
CC(C(=O)O)c1ccc(C2CCCCC2)c2ccccc12 (stereo not given),"activity, negative = cell killing",[2]; [5],-3.21%
same,"activity, negative = cell killing",[2]; [7],-15.4%
same,"activity, negative = cell killing",[2]; [6],-7.75%
same,Potency,astro,inactive
C/C=C1\NC(=O)[C@H]2CSSCC/C=C/[C@H](CC(=O)N[C@H](C(C)C)C(=O)N2)OC(=O)C(C(C)C)NC1=O (stereo not given in full),Potency,astro,0.708 µM (active)
Cc1cccc(C)c1N(CCCc1cccnc1)C(=O)C(C)N (stereo not given),"activity, negative = cell killing",[2]; [5],-3.85%
same,"activity, negative = cell killing",[2]; [7],-15.3%
same,Potency,[2]; tumour line A,11.2 µM (active)
same,Potency,astro,inactive
COC(=O)C[C@](O)(CCCC(C)(C)O)C(=O)O[C@@H]1C(OC)=CC23CCCN2CCc2cc4c(cc2[C@H]13)OCO4 (stereo not given in full),Potency,astro,1.12 µM (active)
CCCCCCCCCCCCCCCC(=O)OC[C@@H](COP(=O)([O-])OCC[N+](C)(C)C)OC(=O)CCCCCCCCCCCCCCC,"activity, negative = cell killing",[2]; [5],-16.6%
same,"activity, negative = cell killing",[2]; [7],2.92%
same,"activity, negative = cell killing",[2]; [6],0.955%
same,Potency,astro,inactive
COC1=C(C(=O)O)N2C(=O)[C@@H](NC(=O)[C@H](N)C3=CCC=CC3)[C@H]2SC1,"activity, negative = cell killing",[2]; [5],-9.93%
same,"activity, negative = cell killing",[2]; [7],-11%
same,"activity, negative = cell killing",[2]; [6],6.55%
same,Potency,astro,inactive
N#Cc1ccnc(Nc2cc(C3CCN(C4COC4)CC3)cc(N3CCC(F)(F)C3)n2)c1,Potency,[1]; HiBiT,3.52 µM (active)
NCCCNCCCCNC(=O)C(O)NC(=O)CCCCCCN=C(N)N (stereo not given),"activity, negative = cell killing",[2]; [5],-10.7%
same,"activity, negative = cell killing",[2]; [6],-21.3%
same,Potency,astro,inactive
C[N+](C)(CCCCCC[N+](C)(C)C1c2ccccc2-c2ccccc21)C1c2ccccc2-c2ccccc21,Potency,astro,inactive
C=CCNC1=C2C[C@@H](C)C[C@H](OC)[C@H](O)[C@@H](C)/C=C(\C)[C@H](OC(N)=O)[C@@H](OC)/C=C\C=C(/C)C(=O)NC(=CC1=O)C2=O,Potency,astro,1.26 µM (active)
same,Potency,[1]; HiBiT,0.0701 µM (active)
Cc1c(O)cc2c(c1C)O[C@](C)(CCC[C@H](C)CCC[C@H](C)CCCC(C)C)CC2,Potency,astro,inactive
CC1=C(C(=O)OCCN(Cc2ccccc2)c2ccccc2)C(c2cccc([N+](=O)[O-])c2)C(P2(=O)OCC(C)(C)CO2)=C(C)N1 (stereo not given),"activity, negative = cell killing",[2]; [5],19%
same,Potency,astro,inactive
CCC(C)(C)OC(=O)N[C@@H](Cc1c[nH]c2ccccc12)C(=O)N[C@@H](CCSC)C(=O)N[C@@H](CC(=O)O)C(=O)N[C@@H](Cc1ccccc1)C(N)=O,"activity, negative = cell killing",[2]; [5],-2.77%
same,"activity, negative = cell killing",[2]; [7],-10.3%
same,"activity, negative = cell killing",[2]; [6],-14.8%
same,Potency,astro,inactive
COC(C)=O,"activity, negative = cell killing",[2]; [5],-2.89%
same,"activity, negative = cell killing",[2]; [7],6.97%
same,"activity, negative = cell killing",[2]; [6],7.29%
same,max response,[3],5.57%
same,outcome,[4],inactive
CC(C)(C)CC(=O)OCC(=O)[C@@]12OC(C)(C)O[C@@H]1C[C@H]1[C@@H]3CCC4=CC(=O)C=C[C@]4(C)[C@@]3(F)[C@@H](O)C[C@@]12C,"activity, negative = cell killing",[2]; [5],-19.8%
same,"activity, negative = cell killing",[2]; [6],-0.929%
same,Potency,astro,inactive
CNC[C@@H]1CC[C@@H](N)[C@@H](O[C@H]2[C@H](O)[C@@H](O[C@H]3OC[C@](C)(O)[C@H](NC)[C@H]3O)[C@H](N)C[C@@H]2N)O1,"activity, negative = cell killing",[2]; [5],-14.4%
same,"activity, negative = cell killing",[2]; [7],-20.8%
same,"activity, negative = cell killing",[2]; [6],16.1%
same,Potency,astro,inactive
CCCCCCCCCCCCCCCC(=O)OC[C@H](O)[C@H]1OC(=O)C(O)=C1O,"activity, negative = cell killing",[2]; [5],-21.6%
same,"activity, negative = cell killing",[2]; [7],-24.1%
same,Potency,astro,inactive
CCC(C)C(C(=O)OCC[N+](C)(CC)CC)c1ccccc1 (stereo not given),"activity, negative = cell killing",[2]; [5],-18.7%
same,"activity, negative = cell killing",[2]; [7],-27.8%
same,Potency,[2]; tumour line A,11.2 µM (active)
same,Potency,astro,inactive
COC(=O)Nc1cc(Nc2cc(NC3CC3)c3ncc(C#N)n3n2)c(Cl)c(N2CCN(C)CC2)c1,Potency,[1]; HiBiT,7.01 µM (active)
same,Potency,[1]; Viability,17.6 µM (active)
CCOC(=O)Nc1ccc2c(c1)N(C(=O)CN(C)C)c1ccccc1CC2,"activity, negative = cell killing","[2]; at 99.2 µM (top of the series), tumour line C",-30.7%
same,Potency,[2]; tumour line A,44.7 µM (active)
same,Potency,[2]; tumour line D,56.2 µM (active)
same,Potency,astro,inactive
NCCC[C@H](N)C(=O)O,"activity, negative = cell killing",[2]; [5],-11.7%
same,"activity, negative = cell killing",[2]; [7],-10.6%
same,"activity, negative = cell killing",[2]; [6],-18.4%
same,Potency,astro,inactive
NCCC(=O)[N-][C@@H](Cc1cnc[nH]1)C(=O)O.[Zn],"activity, negative = cell killing",[2]; [5],-11.4%
same,"activity, negative = cell killing",[2]; [7],-14.7%
same,"activity, negative = cell killing",[2]; [6],0.418%
same,Potency,astro,inactive
CC#CCC(C)[C@H](O)/C=C/[C@@H]1[C@H]2c3cccc(CCCC(=O)O)c3O[C@H]2C[C@H]1O (stereo not given in full),"activity, negative = cell killing",[2]; [5],-5.83%
same,"activity, negative = cell killing",[2]; [7],2.53%
same,"activity, negative = cell killing",[2]; [6],-26.2%
same,Potency,astro,inactive
CCOC(=O)[C@H](CCc1ccccc1)N[C@H]1CCCN2CCC[C@@H](C(=O)O)N2C1=O,"activity, negative = cell killing",[2]; [5],-17.5%
same,"activity, negative = cell killing",[2]; [7],-14.2%
same,"activity, negative = cell killing",[2]; [6],4.99%
same,Potency,astro,inactive
